# The full data set covers some 8,800 targets. This sample favours those with a hit. About 0.5% of all pairs of compound and target were hits. A number with no mark means an inactive call.
# Assays:
# Assay in all cases: log2 fold change, soluble protein after heating vs DMSO (PISA); higher = thermal stabilisation; K562 lysate, 10 uM; active = over 0.2 and 3.5 SD of the protein, either way, in both replicates (recomputed)
# [1] = compound: CC1=C2C(=CC=C1)N=C(N(C2=O)C3=CC=CC=C3C)CN4C=NC5=C(N=CN=C54)N
# In short: (§1)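 The values are log-two fold changes in thermal stability compared with solvent controls and come from duplicates. They were obtained by TMTpro 16plex LC-MS/MS, with channel sums equalised, on the supernatant after 21,000xg for 90 min. That supernatant came from crude K562 extract at 1 mg/mL protein treated with 10 μM compound for 30 min, heated for 3 min across 48°C-58°C, pooled and brought to 0.5% NP-40 at 4°C.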
# [2] = compound: Cc1sc2c(c1C)C(c1ccc(Cl)cc1)=N[C@@H](CC(=O)OC(C)(C)C)c1nnc(C)n1-2
# In short: as §1
# [3] = compound: c1ccc([C@@H]2C[C@H]2NC2CCNCC2)cc1
# In short: as §1
# [4] = compound: C1=CC=C(C=C1)[C@H](COC2=CC3=C(C=C2)NC(=O)N3)NC(=O)C4=CC=CN(C4=O)CC5=CC(=C(C=C5)F)F
# In short: as §1
# [5] = compound: CC1=C(SC2=C1C(=N[C@H](C3=NN=C(N32)C)CC(=O)N)C4=CC=C(C=C4)Cl)C
# In short: as §1
# Chain of UniProt Q9GZY8 (Q9GZY8 whole entry, looked up): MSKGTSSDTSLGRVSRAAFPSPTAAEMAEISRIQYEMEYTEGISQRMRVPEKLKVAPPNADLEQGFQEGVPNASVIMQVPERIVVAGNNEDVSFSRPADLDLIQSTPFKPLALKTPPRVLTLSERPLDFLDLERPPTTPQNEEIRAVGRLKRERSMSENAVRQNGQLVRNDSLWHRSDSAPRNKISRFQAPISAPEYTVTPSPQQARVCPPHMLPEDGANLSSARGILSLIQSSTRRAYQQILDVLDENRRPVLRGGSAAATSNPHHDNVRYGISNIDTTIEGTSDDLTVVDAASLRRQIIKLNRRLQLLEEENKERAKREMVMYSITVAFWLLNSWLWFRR
# Chain of UniProt O95819 (O95819 whole entry, looked up): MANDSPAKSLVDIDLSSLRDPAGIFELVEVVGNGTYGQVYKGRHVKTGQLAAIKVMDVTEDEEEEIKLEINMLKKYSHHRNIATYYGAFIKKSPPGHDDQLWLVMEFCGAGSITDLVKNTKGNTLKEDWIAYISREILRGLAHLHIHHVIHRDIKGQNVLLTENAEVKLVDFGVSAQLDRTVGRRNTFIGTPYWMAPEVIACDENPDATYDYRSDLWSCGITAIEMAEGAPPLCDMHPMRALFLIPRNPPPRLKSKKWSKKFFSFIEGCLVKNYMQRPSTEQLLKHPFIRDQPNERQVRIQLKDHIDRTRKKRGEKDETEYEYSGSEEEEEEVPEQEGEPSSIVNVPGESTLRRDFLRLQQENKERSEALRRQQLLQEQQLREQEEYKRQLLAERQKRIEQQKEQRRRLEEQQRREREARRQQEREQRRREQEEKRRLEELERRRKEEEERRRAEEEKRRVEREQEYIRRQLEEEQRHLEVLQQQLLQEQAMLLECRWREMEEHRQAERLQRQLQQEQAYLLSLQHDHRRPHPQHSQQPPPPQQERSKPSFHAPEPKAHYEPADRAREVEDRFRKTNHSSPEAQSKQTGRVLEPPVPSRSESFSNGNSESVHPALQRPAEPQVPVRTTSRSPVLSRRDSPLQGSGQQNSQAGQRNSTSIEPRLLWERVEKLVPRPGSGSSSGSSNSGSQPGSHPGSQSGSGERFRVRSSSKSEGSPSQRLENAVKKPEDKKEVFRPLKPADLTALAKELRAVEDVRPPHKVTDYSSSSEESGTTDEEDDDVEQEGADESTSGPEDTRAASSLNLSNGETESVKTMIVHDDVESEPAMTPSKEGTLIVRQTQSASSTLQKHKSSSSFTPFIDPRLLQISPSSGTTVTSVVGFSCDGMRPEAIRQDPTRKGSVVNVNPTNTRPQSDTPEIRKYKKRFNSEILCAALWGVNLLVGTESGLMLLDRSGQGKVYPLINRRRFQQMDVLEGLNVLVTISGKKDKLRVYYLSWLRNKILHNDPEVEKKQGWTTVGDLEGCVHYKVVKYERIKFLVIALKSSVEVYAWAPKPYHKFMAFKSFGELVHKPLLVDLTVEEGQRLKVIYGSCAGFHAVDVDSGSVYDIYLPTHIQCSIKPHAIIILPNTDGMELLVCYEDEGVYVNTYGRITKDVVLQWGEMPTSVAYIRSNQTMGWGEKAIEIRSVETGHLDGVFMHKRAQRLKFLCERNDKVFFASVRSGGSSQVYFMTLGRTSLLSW
# Chain of UniProt Q08380 (Q08380 whole entry, looked up): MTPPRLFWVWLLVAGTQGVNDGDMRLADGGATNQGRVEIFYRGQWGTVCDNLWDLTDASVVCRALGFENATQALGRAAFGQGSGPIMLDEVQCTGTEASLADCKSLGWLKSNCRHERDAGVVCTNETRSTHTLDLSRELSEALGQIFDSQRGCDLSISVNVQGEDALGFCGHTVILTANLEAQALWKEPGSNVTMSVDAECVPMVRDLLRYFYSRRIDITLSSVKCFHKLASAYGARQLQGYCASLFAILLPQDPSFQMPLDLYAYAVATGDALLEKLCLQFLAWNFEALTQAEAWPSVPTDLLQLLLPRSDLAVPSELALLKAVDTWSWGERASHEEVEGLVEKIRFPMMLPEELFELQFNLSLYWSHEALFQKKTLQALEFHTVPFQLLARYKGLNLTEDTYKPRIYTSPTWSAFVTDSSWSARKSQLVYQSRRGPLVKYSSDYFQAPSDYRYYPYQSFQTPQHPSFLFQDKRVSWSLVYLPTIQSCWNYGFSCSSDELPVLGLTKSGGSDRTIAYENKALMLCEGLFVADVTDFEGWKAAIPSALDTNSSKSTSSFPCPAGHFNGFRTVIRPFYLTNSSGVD
# Chain of UniProt P01116 (P01116 whole entry, looked up): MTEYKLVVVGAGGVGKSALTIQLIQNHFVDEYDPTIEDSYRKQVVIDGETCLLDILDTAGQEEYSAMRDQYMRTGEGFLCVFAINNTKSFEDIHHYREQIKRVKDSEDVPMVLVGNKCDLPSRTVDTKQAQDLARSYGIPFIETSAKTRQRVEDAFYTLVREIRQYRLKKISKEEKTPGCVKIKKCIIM
# Chain of UniProt Q96G25 (Q96G25 whole entry, looked up): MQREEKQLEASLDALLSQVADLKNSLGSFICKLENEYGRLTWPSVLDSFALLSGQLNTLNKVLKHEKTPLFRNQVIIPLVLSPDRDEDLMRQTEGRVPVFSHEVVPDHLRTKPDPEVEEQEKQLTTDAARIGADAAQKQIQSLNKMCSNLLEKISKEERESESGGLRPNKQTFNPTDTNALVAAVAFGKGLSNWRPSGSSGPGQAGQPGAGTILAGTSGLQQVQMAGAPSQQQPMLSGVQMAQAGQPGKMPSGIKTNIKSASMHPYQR
# Chain of UniProt Q8WXB1 (Q8WXB1 whole entry, looked up): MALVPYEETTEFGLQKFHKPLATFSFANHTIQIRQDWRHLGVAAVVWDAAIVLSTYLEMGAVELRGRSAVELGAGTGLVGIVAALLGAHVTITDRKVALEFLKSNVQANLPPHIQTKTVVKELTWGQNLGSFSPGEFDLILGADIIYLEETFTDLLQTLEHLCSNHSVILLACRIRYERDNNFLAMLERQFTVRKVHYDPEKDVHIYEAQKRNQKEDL
# Chain of UniProt O75970 (O75970 whole entry, looked up): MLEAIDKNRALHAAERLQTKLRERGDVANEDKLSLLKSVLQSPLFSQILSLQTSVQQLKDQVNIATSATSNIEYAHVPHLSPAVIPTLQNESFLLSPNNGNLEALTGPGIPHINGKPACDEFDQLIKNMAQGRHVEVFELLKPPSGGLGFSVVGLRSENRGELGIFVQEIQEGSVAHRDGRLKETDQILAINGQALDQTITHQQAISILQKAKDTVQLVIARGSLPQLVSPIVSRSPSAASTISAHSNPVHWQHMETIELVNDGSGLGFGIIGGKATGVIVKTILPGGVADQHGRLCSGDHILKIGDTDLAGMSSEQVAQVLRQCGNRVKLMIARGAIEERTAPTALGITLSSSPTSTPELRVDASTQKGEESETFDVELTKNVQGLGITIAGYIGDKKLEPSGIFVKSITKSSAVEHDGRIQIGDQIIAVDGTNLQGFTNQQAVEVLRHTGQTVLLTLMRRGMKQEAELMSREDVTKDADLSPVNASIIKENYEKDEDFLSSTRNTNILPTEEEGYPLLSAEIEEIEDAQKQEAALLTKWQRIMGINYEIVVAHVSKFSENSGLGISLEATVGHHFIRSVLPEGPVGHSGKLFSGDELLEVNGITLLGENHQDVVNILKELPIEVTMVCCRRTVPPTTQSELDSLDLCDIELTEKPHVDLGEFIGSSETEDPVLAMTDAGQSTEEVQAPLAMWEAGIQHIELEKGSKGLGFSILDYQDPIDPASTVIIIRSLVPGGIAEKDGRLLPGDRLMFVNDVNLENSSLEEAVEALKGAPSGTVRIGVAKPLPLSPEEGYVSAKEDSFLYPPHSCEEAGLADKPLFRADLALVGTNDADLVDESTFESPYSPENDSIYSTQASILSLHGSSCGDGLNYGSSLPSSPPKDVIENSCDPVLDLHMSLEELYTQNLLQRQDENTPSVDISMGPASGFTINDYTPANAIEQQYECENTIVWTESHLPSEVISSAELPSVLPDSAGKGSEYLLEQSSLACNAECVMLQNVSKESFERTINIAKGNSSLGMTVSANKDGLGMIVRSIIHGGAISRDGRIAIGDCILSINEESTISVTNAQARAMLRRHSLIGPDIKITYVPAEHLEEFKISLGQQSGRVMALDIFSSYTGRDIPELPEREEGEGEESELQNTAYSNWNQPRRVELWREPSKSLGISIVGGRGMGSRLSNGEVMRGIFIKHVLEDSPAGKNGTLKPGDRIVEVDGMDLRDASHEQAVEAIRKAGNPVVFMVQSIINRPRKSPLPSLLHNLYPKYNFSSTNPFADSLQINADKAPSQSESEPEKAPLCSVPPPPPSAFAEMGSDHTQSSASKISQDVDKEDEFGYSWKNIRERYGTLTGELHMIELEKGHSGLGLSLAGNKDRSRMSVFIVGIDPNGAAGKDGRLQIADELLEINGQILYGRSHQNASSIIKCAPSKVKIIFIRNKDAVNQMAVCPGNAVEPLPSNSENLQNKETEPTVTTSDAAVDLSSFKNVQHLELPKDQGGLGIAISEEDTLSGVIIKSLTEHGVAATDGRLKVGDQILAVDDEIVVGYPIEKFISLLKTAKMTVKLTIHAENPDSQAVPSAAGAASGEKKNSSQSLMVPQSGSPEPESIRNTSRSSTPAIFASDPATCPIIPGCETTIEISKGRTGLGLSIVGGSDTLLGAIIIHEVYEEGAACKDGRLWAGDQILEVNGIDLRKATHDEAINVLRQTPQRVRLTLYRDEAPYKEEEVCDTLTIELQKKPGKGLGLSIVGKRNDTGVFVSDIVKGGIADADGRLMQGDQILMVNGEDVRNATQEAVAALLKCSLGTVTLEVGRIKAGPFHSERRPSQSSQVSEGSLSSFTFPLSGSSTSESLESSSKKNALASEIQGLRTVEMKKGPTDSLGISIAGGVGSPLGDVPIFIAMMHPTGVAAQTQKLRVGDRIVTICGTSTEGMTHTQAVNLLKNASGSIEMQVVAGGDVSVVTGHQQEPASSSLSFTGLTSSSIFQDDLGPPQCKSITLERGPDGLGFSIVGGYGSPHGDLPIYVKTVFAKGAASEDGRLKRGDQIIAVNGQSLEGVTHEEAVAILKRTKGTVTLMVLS
# Chain of UniProt Q16553 (Q16553 whole entry, looked up): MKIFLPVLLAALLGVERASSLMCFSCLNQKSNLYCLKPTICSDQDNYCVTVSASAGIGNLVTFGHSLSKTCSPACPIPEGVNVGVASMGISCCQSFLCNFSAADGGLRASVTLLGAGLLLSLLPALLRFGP
Target,log2 fold change [1],log2 fold change [2],log2 fold change [3],log2 fold change [4],log2 fold change [5]
KIF3C (UniProt O14782),0.683,-0.059,0.022,,
LRIF1 (UniProt Q5T3J3),-0.072,0.048,-0.071,,
LGALS3BP (UniProt Q08380),0.159,-0.152,-0.071,,
MRPL27 (UniProt Q9P0M9),,-0.048,0.208,0.002,-0.046
MEX3A (UniProt A1L020),0.15,-0.073,,,
MDM1 (UniProt Q8TC05),0.018,-0.116,-0.866 (active),,
LRRIQ1 (UniProt Q96JM4),-0.002,,,,
MRC2 (UniProt Q9UBG0),,0.209,-0.084,,
MFF isoform 2 (UniProt Q9GZY8),-0.009,-0.049,-0.125,0.044,-0.029
LYN isoform 2 (UniProt P07948),,0.043,0.102,,
LRP1 (UniProt Q07954),0.125,,,,
MED25 isoform 3 (UniProt Q71SY5),,0.01,0.052,-0.069,0.026
KIF18B (UniProt Q86Y91),,-0.083,,,
MAPKAP1 (UniProt Q9BPZ7),,-0.048,,,
KIF21A (UniProt H0YI78),,0.106,,0.128,0.02
MAP4K4 isoform 6 (UniProt O95819),,-0.163,,0.076,0.063
MED28 (UniProt Q9H204),,-0.032,0.018,,
LRRC9 (UniProt Q6ZRR7),0.008,,0.209,,

Target,log2 fold change [1],log2 fold change [2],log2 fold change [3],log2 fold change [4],log2 fold change [5]
MAN2B2 (UniProt Q9Y2E5),,-0.007,0.255,0.087,0.086
KRAS (UniProt P01116),0.088,0.016,-0.092,,
KIF2A isoform 2 (UniProt O00139),,,0.326,,
MAPK7 (UniProt Q13164),,,0.042,,
KMT2B (UniProt Q9UMN6),,-0.012,,,
LRPPRC (UniProt H7C3W8),0.219,,,,
MRPL30 isoform 2 (UniProt Q8TCC3),,-0.102,0.476,0.086,-0.056
LSG1 (UniProt Q9H089),0.084,-0.028,-0.044,0.068,0.038
MDM2 isoform 11 (UniProt Q00987),-0.007,,-0.158,0.109,-0.092
MCUB (UniProt Q9NWR8),,0.044,0.205,0.097,-0.171
MPDZ (UniProt O75970),-0.024,-0.159,-0.09,,
MED8 isoform 2 (UniProt Q96G25),-0.048,-0.039,0.063,-0.047,-0.033
METTL21A (UniProt Q8WXB1),,-0.068,0,0.048,-0.069
MEGF8 (UniProt Q7Z7M0),,0.116,0.1,0.023,-0.022
MRPL22 (UniProt Q9NWU5),,,0.019,,
KRAS isoform 2 (UniProt P01116),,-0.006,,,
LY6E (UniProt Q16553),-0.075,,-0.815,-0.031,-0.046
MAP3K6 (UniProt O95382),0.012,,,,
